Data taken from PubChem BioAssay AID449762 (Southern Research Specialized Biocontainment Screening …, 2010).
The campaign covered roughly 330,000 compounds. About 1,900 (0.58%) were called active. About 4% were inconclusive and are not listed. No stated cut-off is given here; in the data, inconclusive means inhibition above about 70% without an active follow-up result; inactive means below that. Only a sample is shown. Results with a measured potency or affinity are listed apart.

assay: M. tuberculosis growth inhibition, HTS (AID 449762);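 further: bacterial growth assessed after seven days of incubation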; details: M. tuberculosis H37Rv growth inhibition, 7H9 media; at 25 µM; active compounds read high

Question: For `COc1cccc(/C=N/NC(=O)CCCC(=O)Nc2ccc(Br)cc2)c1`, which inhibition is on record?
Answer: -7.05% (inactive)

Question: For `CCc1ccc(N2CC(C(=O)OCC(=O)Nc3ccc(C(C)=O)cc3)CC2=O)cc1` (centres undefined), which inhibition is on record?
Answer: -5.19% (inactive)

Question: Which inhibition does the source give for `S=C1NC2=C(CCCC2)C2(CCCCC2)N1` here?
Answer: -1.82% (inactive)

Question: Which inhibition does the source give for `CC(C)(C)NC(=O)NC(=O)CSc1ncccn1` here?
Answer: 4.89% (inactive)

Question: For `C=CCn1c(NCc2ccc3c(c2)OCO3)nc2ccccc21`, which inhibition is on record?
Answer: 1.97% (inactive)

Question: With `O=C1OCc2nc3cc4c(cc3c(-c3ccc(F)cc3)c21)OCO4` as the compound, how does the inhibition read?
Answer: 3.09% (inactive)

Question: For `Cc1cc(NS(=O)(=O)c2ccc(NC(=O)/C=C/c3ccccc3Cl)cc2)no1`, which inhibition is on record?
Answer: 40.1% (inactive)

Question: Which inhibition does the source give for `COc1ccccc1/C=C/C(=O)Nc1ccc(S(=O)(=O)Nc2cc(C)nc(C)n2)cc1` here?
Answer: 8.18% (inactive)

Question: For `O=C(O)/C=C\C(=O)Nc1ccc(N2CCN(c3ccc(F)cc3)CC2)cc1`, which inhibition is on record?
Answer: 14% (inactive)

Question: For `Cn1c(O)c(/C=C2\C=Nc3ccccc32)c(=O)n(C)c1=O`, which inhibition is on record?
Answer: 3.29% (inactive)

Question: With `O=c1oc2ccccc2c(O)c1/C=N/c1ncccn1` as the compound, how does the inhibition read?
Answer: 4.28% (inactive)

Question: For `Cc1cc2cc(CNC(=S)Nc3ccc(OC(F)(F)F)cc3)ccc2n1C`, which inhibition is on record?
Answer: -4.09% (inactive)

Question: Which inhibition does the source give for `O=S(=O)([N-]c1nc2ccccc2nc1-n1cc[n+](Cc2ccccc2)c1)c1ccccc1` here?
Answer: 1.97% (inactive)

Question: With `CCCC[n+]1ccn(-c2nc3ccccc3nc2[N-]S(=O)(=O)c2ccccc2)c1` as the compound, how does the inhibition read?
Answer: -13.6% (inactive)

Question: Which inhibition does the source give for `O=C(NCCc1ccc(Cl)cc1)C1CCC(CNc2nc(=S)[nH]c3ccccc23)CC1` (centres undefined) here?
Answer: 5.86% (inactive)

Question: For `O=C1OC(CCl)CN1Cc1c(Cl)cccc1Cl` (centres undefined), which inhibition is on record?
Answer: -11.9% (inactive)

Question: For `Cc1nn(Cc2ccccc2Cl)c(C)c1C(=O)NCC(c1cccs1)N1CCOCC1` (centres undefined), which inhibition is on record?
Answer: 0.07% (inactive)

Question: Which inhibition does the source give for `COc1ccc(C)cc1NC(=O)CCN1CCN(c2ccccc2)CC1` here?
Answer: 5.54% (inactive)

Question: Which inhibition does the source give for `Cc1ccc(Cn2c(=N)n(CC(O)c3ccco3)c3ccccc32)cc1` (centres undefined) here?
Answer: -10.2% (inactive)

Question: For `N=c1n(Cc2ccccc2)c2ccccc2n1CC(O)c1ccco1` (centres undefined), which inhibition is on record?
Answer: -2.81% (inactive)

Question: For `COc1ccc(C(=O)CC(c2ccccc2)S(=O)(=O)c2ccc(C)cc2)cc1` (centres undefined), which inhibition is on record?
Answer: 11.8% (inactive)

Question: Which inhibition does the source give for `COc1ccc(C(CC(=O)c2ccccc2)S(=O)(=O)c2ccccc2)cc1` (centres undefined) here?
Answer: 21.9% (inactive)

Question: Which inhibition does the source give for `O=[N+]([O-])c1cccc(/C=N/Nc2nc(C(Cl)(Cl)Cl)nc3ccccc23)c1` here?
Answer: 4.81% (inactive)

Question: For `COc1ccc(CN=C2NC(=O)CC(C(=O)Nc3ccc(Cl)cc3)S2)cc1` (centres undefined), which inhibition is on record?
Answer: -3.21% (inactive)

Question: Which inhibition does the source give for `O=C(Nc1ccc(S(=O)(=O)Nc2nccc(C3Cc4ccccc4C(=O)O3)n2)cc1)c1ccccc1` (centres undefined) here?
Answer: 0.33% (inactive)

Question: For `Cc1cc(C)c(NC(=O)CCCn2c(=O)oc3ccccc32)c(C)c1`, which inhibition is on record?
Answer: 0.61% (inactive)

Question: For `Cc1[nH][nH]c(=O)c1C(c1ccc(-c2cccc(Cl)c2)o1)c1c(C)[nH][nH]c1=O`, which inhibition is on record?
Answer: 4.79% (inactive)

Question: For `Cc1[nH][nH]c(=O)c1C(c1ccc(-c2cccc(C(=O)O)c2)o1)c1c(C)[nH][nH]c1=O`, which inhibition is on record?
Answer: 0.63% (inactive)

Question: With `CC(OC(=O)c1nn(C(C)C)c(=O)c2ccccc12)C(=O)Nc1ncc(Cl)cc1Cl` (centres undefined) as the compound, how does the inhibition read?
Answer: -5.66% (inactive)

Question: For `Cc1cc(=O)oc2cc(OC(C)C(=O)N3CCCc4ccccc43)ccc12` (centres undefined), which inhibition is on record?
Answer: -5.32% (inactive)

Question: Which inhibition does the source give for `CC(NCC1COc2ccccc2O1)C1COc2ccccc2O1` (centres undefined) here?
Answer: -4.91% (inactive)

Question: Which inhibition does the source give for `CC1CN(c2ccc(Cl)nn2)CC(C)O1` (centres undefined) here?
Answer: 7.67% (inactive)

Question: For `COc1ccc(C(CCN(Cc2ccc(OC)c(OC)c2)C(C)=O)C(C)C)cc1` (centres undefined), which inhibition is on record?
Answer: 2.76% (inactive)

Question: For `COc1ccc(C(CCN(Cc2ccc(OC)c(OC)c2)C(C)=O)c2ccccc2)cc1` (centres undefined), which inhibition is on record?
Answer: -0.43% (inactive)

Question: Which inhibition does the source give for `CCC1CN(C(=O)N2CCC(C(=O)Nc3ccccc3OC)CC2)c2ccccc2O1` (centres undefined) here?
Answer: 10.6% (inactive)

Question: For `O=S(=O)(c1ccc2ccccc2c1)N1CCN(S(=O)(=O)N2CCCCC2)CC1`, which inhibition is on record?
Answer: 0.71% (inactive)

Question: With `COc1ccc(C2=NOC(C(=O)N3CCN(C(=O)c4ccco4)CC3)C2)cc1OC` (centres undefined) as the compound, how does the inhibition read?
Answer: 2.5% (inactive)

Question: Which inhibition does the source give for `O=C(c1ccco1)N1CCN(C(=O)C2CC(c3ccc(F)cc3)=NO2)CC1` (centres undefined) here?
Answer: 10.6% (inactive)

Question: Which inhibition does the source give for `Cn1c(CSc2nc3ccccc3s2)nnc1SCC(=O)NCCN1CCOCC1` here?
Answer: 1.49% (inactive)

Question: Which inhibition does the source give for `CCCCn1nc(C(=O)Oc2ccc3c(C)cc(=O)oc3c2)c2ccccc2c1=O` here?
Answer: 64.9% (inactive)

Question: With `CCOC(=O)CSc1nc2ccccc2c(=O)n1CC` as the compound, how does the inhibition read?
Answer: -0.95% (inactive)

Question: With `CCn1c(SCC(=O)NC2CCCCC2)nc2ccccc2c1=O` as the compound, how does the inhibition read?
Answer: -17.1% (inactive)

Question: Which inhibition does the source give for `O=C(Nc1ccn([C@H]2CC[C@@H](CO)O2)c(=O)n1)c1ccccc1` here?
Answer: -7.83% (inactive)

Question: For `O=C(COC(=O)/C=C/c1cccc(Br)c1)NC1CCCCC1`, which inhibition is on record?
Answer: 1.15% (inactive)

Question: Which inhibition does the source give for `CCC(C(=O)n1cccc1C#N)c1ccccc1C` (centres undefined) here?
Answer: -5.42% (inactive)

Question: With `CCOC(=O)c1nn(-c2ccc(Cl)cc2)cc1O` as the compound, how does the inhibition read?
Answer: 47.5% (inactive)

Question: Which inhibition does the source give for `CCOC(=O)c1nn(-c2ccc(C)cc2)cc1O` here?
Answer: 25.8% (inactive)

Question: Which inhibition does the source give for `O=C(/C=C/Nc1ccc(Br)cc1F)c1ccco1` here?
Answer: 4.98% (inactive)

Question: With `O=C(Oc1ccc(Br)cc1C(=O)/C=C/c1ccccc1F)c1ccco1` as the compound, how does the inhibition read?
Answer: 0.45% (inactive)

Question: With `CCNS(=O)(=O)c1ccc(C(=O)OCC(=O)N2CCCc3ccccc32)cc1` as the compound, how does the inhibition read?
Answer: 5.95% (inactive)

Question: Which inhibition does the source give for `CS(=O)(=O)c1ccc(C(=O)OCC(=O)N2CCCc3ccccc32)cc1` here?
Answer: -0.56% (inactive)

Question: With `O=C1C=C(NCc2ccco2)C2(CCCCC2)O1` as the compound, how does the inhibition read?
Answer: -1.04% (inactive)

Question: With `CCNc1nc(NC(C)C)nc(ON=C(C)C)n1` as the compound, how does the inhibition read?
Answer: -5.67% (inactive)

Question: For `Cc1cc(C(=O)N=Nc2c(O)n(C)c3ccccc23)c(C)o1`, which inhibition is on record?
Answer: 5.51% (inactive)

Question: For `COc1ccc(C(C)=O)cc1COC(=O)c1cc(C)nc2ccccc12`, which inhibition is on record?
Answer: 11.9% (inactive)

Question: With `COc1ccc(C(C)=O)cc1COC(=O)c1cc2ccccc2cc1O` as the compound, how does the inhibition read?
Answer: -1.43% (inactive)

Question: With `C=CCn1c(C)c(/C=C/c2cc[n+](C)cc2)c2ccccc21` as the compound, how does the inhibition read?
Answer: 0.73% (inactive)

Question: Which inhibition does the source give for `Cc1ccc2[nH]cc(/C=C/c3cc[n+](C)cc3)c2c1` here?
Answer: -0.27% (inactive)

Question: Which inhibition does the source give for `Cc1c(C)n2c(SCC(=O)Nc3cccc4ccccc34)nnc2[nH]c1=O` here?
Answer: 5.62% (inactive)
